Out of some 200,000 compounds screened, about 18,000 (9%) were called active. What follows is part of a selection rich in actives, with near analogues and random picks from the rest. Unmarked numbers belong to inactive results. No stated cut-off is given here; in the data, active means inhibition above about 50%; inactive means the rest.
Test: Leishmania major promastigote growth inhibition, primary screen (AID 1063);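 further: promastigotes grown with compound for 44 hours at 28 °C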
Conditions: Leishmania major promastigotes, resazurin fluorescence viability; at 10 µM; active compounds read high
`COc1cccc(-n2c(SCC(=O)NC3CCCCC3)nc3n[nH]c(C)c3c2=N)c1` gave an inhibition of 20.6%.
`COc1ccc(N2C(=O)CC(Nc3ccc(F)cc3)C2=O)c([N+](=O)[O-])c1` (stereo not given) showed an inhibition of -0.61%.
With `CC(C)(C)c1ccc(C(=O)NCCC(=O)NCc2ccco2)cc1` the inhibition was -5.5%.
`COc1cc(SC)ccc1C(=O)NCCOc1ccccc1Cl` showed an inhibition of 1.79%.
In the case of `CCCc1[nH]nc2c1C(C1CC=CCC1)C(C#N)=C(N)O2` (stereo not given), the inhibition is reported as 66.6% (active).
In the case of `CN(CCOc1ccccc1)Cc1nc2cc(Cl)ccc2c(=O)[nH]1`, the inhibition is reported as 7.34%.
For `O=C(NCc1ccco1)C1(c2ccc(Cl)cc2)CCCC1`, the inhibition was 76.6% (active).
With `COc1ccc(CCNc2cc(C)nc3c(-c4ccc(Cl)cc4)c(C)nn23)cc1OC` the inhibition was 76.3% (active).
Compound `CN1CCN(NC(=O)c2ccc(S(=O)(=O)N3CCCCCC3)cc2)CC1` has an inhibition of -0.39%.
In the case of `CCn1cc(CN2CCCC(CNS(=O)(=O)Cc3ccccc3)C2)cn1` (stereo not given), the inhibition is reported as 50.3% (active).
Compound `CCCCn1nc(C(=O)OCC(=O)Nc2sccc2C(N)=O)c2ccccc2c1=O` has an inhibition of -6.96%.
With `CCc1ccc(CN(C)Cc2nc(Cc3ccccc3)no2)nc1` the inhibition was 14%.
In the case of `Cc1cc(NC(=O)CSc2nc3c(cc2C#N)CCCCC3)no1`, the inhibition is reported as 2.09%.
Compound `O=C(Nc1ccccc1)N1CCN(C(=O)Nc2ccccc2)CC1` has an inhibition of -5.42%.
For `CCC(CC)C(=O)N1CC(=O)Nc2ccc(Br)cc2C1c1ccccc1` (stereo not given), the inhibition was 14.8%.
In the case of `O=C(COc1ccccc1F)NC1CC1`, the inhibition is reported as -1.88%.
With `COc1ccc(NS(=O)(=O)c2ccc(NC(=S)NC(=O)CC(C)C)cc2)cc1` the inhibition was 96.7% (active).
For `COC(=O)c1cc(C(=O)N(Cc2ccccc2)c2ccccn2)cc([N+](=O)[O-])c1`, the inhibition was 8.15%.
For `COc1ccc(NC(=O)/C(Cl)=C(/Cl)S(=O)Cc2ccc(C)cc2)cn1` (stereo not given), the inhibition was 101% (active).
In the case of `Cc1cc(C(C)(C)C)cc(S(=O)(=O)Nc2ccc(C(=O)O)cc2)c1C`, the inhibition is reported as -3.3%.
In the case of `CN(CC#CCC(c1ccccc1)c1ccccc1)C(C)(C)C`, the inhibition is reported as 100% (active).
For `CCO[C@@H]1OC(C(=O)N2CCOCC2)=C[C@H](C)[C@H]1CCCO`, the inhibition was -9.37%.
Compound `CC(C)(C)NC(=O)C(=O)NN=C1CCCCCCC1` has an inhibition of 9.68%.
`O=[N+]([O-])c1ccc(N/N=C2/CCCCC2c2ccccn2)c([N+](=O)[O-])c1` (stereo not given) gave an inhibition of 2.5%.
For `CCCC1CCC(=NNC(=S)NCCc2ccccc2)CC1` (stereo not given), the inhibition was -9.55%.
In the case of `Cc1nnc(SCC(=O)N2CCN(c3ccccc3)CC2)n1-c1ccccc1`, the inhibition is reported as 5.01%.
Compound `CC(C)(C)NC(=O)COC(=O)c1cc(Cl)ccc1[N+](=O)[O-]` has an inhibition of 2.68%.
Compound `CCN(CC)CCOC(=O)c1ccc(NC(=O)CNC(=O)c2ccccc2)cc1` has an inhibition of -0.48%.
With `O=C(CCCN1C(=O)c2cccc3cccc(c23)C1=O)N1CCN(Cc2ccc3c(c2)OCO3)CC1` the inhibition was 53.9% (active).
For `CC(=O)c1cccc(NC(=O)Nc2ccc(C)cc2)c1`, the inhibition was -3.66%.
Compound `O=C(N/N=C/c1ccc(O)cc1)/C(=C/c1ccc([N+](=O)[O-])cc1)NC(=O)c1ccccc1` has an inhibition of -2.54%.
In the case of `COc1ccc(-c2cn3cccnc3n2)cc1`, the inhibition is reported as 10.2%.
With `Cc1ccc(Cl)cc1NC(=O)c1ccccn1` the inhibition was -2.2%.
For `COc1ccc(N(CC(=O)N/N=C/c2cccs2)S(=O)(=O)c2ccc(OC)c(OC)c2)cc1`, the inhibition was 3.63%.
For `CC(=O)C1=C(C)NC(C)=C(C(C)=O)C1c1cn(-c2ccccc2)nc1-c1cccs1`, the inhibition was 79.7% (active).
For `Cc1ccc(S(=O)(=O)N(NC2=NS(=O)(=O)c3ccccc32)C(=O)c2ccccc2)cc1`, the inhibition was 53% (active).
In the case of `O=C(CCN1C(=O)/C(=C/c2cccs2)SC1=S)NNC(=O)c1cccc(O)c1`, the inhibition is reported as -5.28%.
In the case of `CCOC(=O)c1sc(C)c2c1NC(C)(c1cccc3ccccc13)NC2=O` (stereo not given), the inhibition is reported as 97.3% (active).
For `O=C1Nc2cc(Cl)c(Cl)cc2N(O)N1c1ccccc1Cl`, the inhibition was -6.67%.
`CCCCN(C)C(=O)c1ccc2c(c1)N(CC)C(=O)c1ccccc1S2(=O)=O` showed an inhibition of -6.56%.
`O=C(CN1C(=O)CC(c2ccccc2)S(=O)(=O)c2ccccc21)NC1CCCC1` (stereo not given) showed an inhibition of 5.62%.
With `O=C(COC(=O)c1ccc(F)cc1)Nc1nc2ccc([N+](=O)[O-])cc2s1` the inhibition was -3.1%.
In the case of `N#C/C(=C(\O)CCl)c1nnc2n1CCCCC2`, the inhibition is reported as -1.52%.
Compound `O=Cc1ccc(OCc2cn3ccccc3n2)cc1` has an inhibition of -8.44%.
`CC1(C)CC(CCC(=O)Nc2ccccc2Cl)C(=O)O1` (stereo not given) showed an inhibition of -7.36%.
With `COc1ccc(C2Nc3ccccc3C(=O)N2c2ccc(Cl)cc2)cc1Cn1cc([N+](=O)[O-])cn1` (stereo not given) the inhibition was 53.1% (active).
`COc1cc(OC)cc(C(=O)NCC(=O)OCc2csc(-c3ccccc3)n2)c1` gave an inhibition of 34.9%.
With `Cc1cccc(C)c1NC(=O)CNC(=O)Cc1ccc(Br)cc1` the inhibition was -3.9%.
`OCCC1CN(Cc2ccccc2-c2ccco2)CCN1Cc1ccsc1` (stereo not given) gave an inhibition of 9.42%.
In the case of `CN(C)S(=O)(=O)N1CCN(c2ccc([N+](=O)[O-])cc2)CC1`, the inhibition is reported as -7.87%.
Compound `CC(=O)NC1=NN(C(C)=O)C(C)(CCS(=O)(=O)c2ccc(Cl)c(Cl)c2)S1` (stereo not given) has an inhibition of -0.49%.
For `CC(C)Oc1ccccc1C(=O)NC(CO)C(=O)O` (stereo not given), the inhibition was -2.66%.
For `COc1ccc(-c2csc3ncnc(Oc4ccc5c(C)cc(=O)oc5c4)c23)cc1`, the inhibition was 16.6%.
`O=C(c1ccc(F)cc1)N1CCCC(c2nc(-c3cccs3)no2)C1` (stereo not given) gave an inhibition of 5.3%.
With `CC1CCCCN1CC(=O)NCc1ccc2c(c1)OCO2` (stereo not given) the inhibition was 4.4%.
Compound `Cc1noc(C)c1COc1cccc(C(=O)Nc2cccnc2)c1` has an inhibition of 4.43%.
In the case of `CCC(C)NCC(=O)Nc1ccc([N+](=O)[O-])cc1C(=O)Nc1ccccc1F` (stereo not given), the inhibition is reported as 11.7%.
Work on `CCOC(=O)c1sc(=NC(=O)/C=C/c2cccs2)n(C)c1C` yielded an inhibition of -7.45%.
`COc1ccc(OCC(O)CNC(=O)Nc2ccc(Cl)cc2)cc1` (stereo not given) showed an inhibition of -4.73%.
In the case of `COc1cc2c(cc1OC)CN(C(=O)c1ccc(S(=O)(=O)N3CCCCCC3)cc1)CC2`, the inhibition is reported as 24.6%.
In the case of `COc1ccc(C2CC(c3cccs3)=NN2C(=O)CSc2nnc(N)s2)cc1OC` (stereo not given), the inhibition is reported as 2.75%.
`CCNC(=O)COc1cc(C)c(Br)c(C)c1` showed an inhibition of -1.41%.
Compound `O=C(O)CCCc1ccccc1` has an inhibition of -5.59%.
`CCN(c1ccccc1)S(=O)(=O)c1ccc(N)cc1` showed an inhibition of -4.44%.
In the case of `Cc1ccc(C(=O)O)cc1N1C(=O)CCCC1=O`, the inhibition is reported as -2.53%.
With `Cc1cc(C(=O)OC(C)C(=O)Nc2cccc(S(=O)(=O)N3CCOCC3)c2)c(C)o1` (stereo not given) the inhibition was 99.7% (active).
`CSc1cccc(NC(=S)N(Cc2ccccc2)Cc2ccccn2)c1` showed an inhibition of 17.4%.
With `COc1ccc(C(C)=O)cc1CSc1nc2nc(C)cc(C)n2n1` the inhibition was -4.13%.
In the case of `CCc1c(C)nc2cc(-c3cccs3)[nH]n2c1=O`, the inhibition is reported as 6.8%.
For `CCCCNS(=O)(=O)c1ccc2nc(SCC(=O)Nc3cc(C)cc(C)c3)[nH]c2c1`, the inhibition was -3.48%.
Work on `CCC(Oc1ccccc1)C(=O)NCc1cccnc1` (stereo not given) yielded an inhibition of 3.42%.
In the case of `O=C(Cc1cccs1)N1CCCC(c2nc(-c3ccc(S(=O)(=O)N4CCCC4)cc3)no2)C1` (stereo not given), the inhibition is reported as 95.1% (active).
For `COc1ccc(C(=O)NC(=S)NNC(=O)c2c(-c3ccccc3)noc2C)cc1`, the inhibition was -0.99%.
`CN(C)S(=O)(=O)Oc1ccccc1C(=O)Nc1ccccc1Cl` showed an inhibition of 3.48%.
With `O=C(Nc1ccc2c(c1)CCC2)c1ccc(Br)s1` the inhibition was 14.6%.
In the case of `COc1ccc(C(=O)Nc2ccc(N3CCC(C)CC3)cc2)cc1Br`, the inhibition is reported as -6.43%.
Compound `CCc1ccc(CN(C)C(=O)CCc2nnc(-c3ccc(-c4ccccc4)cc3)o2)nc1` has an inhibition of 25.8%.
Compound `O=C1c2oc3ccc(Br)cc3c(=O)c2C(c2cccc(F)c2)N1CCO` (stereo not given) has an inhibition of -1.54%.
With `OCCNCCOc1ccc(Cl)c(Cl)c1` the inhibition was 78.9% (active).
Compound `Cc1ccc(S(=O)(=O)NNC(=O)Nc2cccc3ccccc23)cc1` has an inhibition of 34.5%.
`Cc1ccc(NC(=O)CNCc2ccccn2)cc1S(=O)(=O)N(C)C` showed an inhibition of 6.73%.
For `Cc1ccc(-c2csc(NC(=O)Cn3[nH]c(=O)c4ccccc4c3=O)n2)cc1`, the inhibition was 5.27%.
With `CN(C)c1nc(-c2cccnc2)nc(-c2ccc(Cl)cc2)c1C#N` the inhibition was 8.3%.
`COc1cccc(OC)c1C(=O)OCC(=O)/C(C#N)=C(\C)N` showed an inhibition of -3.93%.
With `CCN1CCN(Cc2nc3c(c(=O)n(C)c(=O)n3C)n2CC(=O)c2ccccc2)CC1` the inhibition was 1.75%.
For `Cc1ccccc1-c1n[nH]c(=S)n1/N=C/c1ccc(-c2ccccc2Br)o1`, the inhibition was 23%.
`CN(C)c1ccc(/C=N/N(Cc2ccccc2)c2ccccc2)cc1` gave an inhibition of 3.58%.
`N#Cc1nc(Cc2ccccc2)oc1NCCc1ccccc1` gave an inhibition of 0.9%.
With `CCN1/C(=C\c2ccc3ccccc3[n+]2CC)Sc2cc(C)ccc21` the inhibition was 101% (active).
For `COCCCNC(=S)NNC(=O)C(O)(c1ccccc1)c1ccccc1`, the inhibition was -3.7%.
Compound `O=C(Cc1ccccc1)NNC(=O)C1CCN(c2ncccn2)CC1` has an inhibition of -9.12%.
With `Cc1cc(C(=O)Nc2ccccc2N2CCOCC2)c2ccccc2n1` the inhibition was 1.07%.
Work on `CN1CCC(=NNC(=O)CN(c2cccc(Cl)c2)S(C)(=O)=O)CC1` yielded an inhibition of -4.77%.
In the case of `COc1ccc(-n2nc(C(=O)Nc3cc(OC)c(OC)c(OC)c3)c3ccccc3c2=O)c(OC)c1`, the inhibition is reported as 0.87%.
`CSCCC(NC(=O)c1ccc(=O)n(C)n1)c1nc2ccccc2[nH]1` (stereo not given) gave an inhibition of -5.06%.

— PubChem BioAssay AID1063 (University of Pittsburgh Molecular Library Screening Center, 2008)
